Source: PubChem BioAssay (National Center for Advancing Translational Sciences (NCATS))
MARV entry inh – qHTS for inhibitors of binding or entry into cells for Marburg Virus. Marburg virus pseudotyped entry inhibition, cell reporter. Potency, µM (highest dose often 37.8 µM), actives largely listed as inhibitors. 300,000 tested, 1.8% active. AID 540276, 2011; calls by dose curve; tested in HEK293 cells
Vaccinia mCherry – qHTS for Stage-Specific Inhibitors of Vaccinia Orthopoxvirus: mCherry Reporter Primary qHTS | Vaccinia virus mCherry reporter infection, fluorescence | Potency, µM (top dose mostly 36.5 µM), most hits filed as inhibitors | 310,000 tested, 0.63% active | AID 720579, 2013; calls by dose curve; tested in A549 cells; note: nearly all actives have a fitted effect of over 35% in size
VACV Venus inh – qHTS for Stage-Specific Inhibitors of Vaccinia Orthopoxvirus: Venus Reporter Primary qHTS | Vaccinia virus Venus reporter expression, fluorescence | 330,000 tested, 0.46% active | Potency, µM (series often up to 36.5 µM), actives largely listed as inhibitors; calls by dose curve; tested in A549 cells; note: nearly all actives have a fitted effect of over 30% in size
LASV entry inh – qHTS for Inhibitors of binding or entry into cells for Lassa Virus. Lassa virus pseudotype entry inhibition, cell reporter. 300,000 tested, 1.2% active. Potency, µM (highest dose often 37.9 µM), most hits filed as inhibitors; calls by dose curve; tested in HEK293 cells; note: nearly all actives have a fitted effect of over 50% in size
HCMV inh – qHTS Assay for inhibitors of the human cytomegalovirus (HCMV). activity change, negative = inhibition, % at 57.5 µM. 410,000 tested, 4.5% active. HFF cells, HCMV-luciferase reporter, 72 h; hits give low values; in the data active = activity change below about -60%; inconclusive = no clear call, values can overlap the other calls; inactive = above about -39%
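Steps: HFFs plated, 16 h 37C; compounds added; HCMV-luciferase added to MOI 1 PFU/cell; 72 h 37C; OneGlo reagent, 5 min room temperature; luminescence read, normalized to controls.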
FMDV inh – High Throughput Screening for Foot and Mouth Disease Virus Antivirals. FMDV antiviral cell-based qHTS. Potency, µM (top dose mostly 57.9 µM), usual class: inhibitors. 410,000 tested, 1.2% active; calls by dose curve; tested in HEK293T cells; note: read-out not given here; nearly all actives have a fitted effect of over 45% in size
Of the large screens only hits and unclear results are named; the others gave an inactive call; ! = not confirmed by another sample. Only some compounds are listed: those with a hit (about 6.5% of all), similar ones and a draw of the others.

COc1cccc(CN(C)C(=O)c2cccc(S(=O)(=O)N3CCN(c4ccc(F)cc4)CC3)c2)c1OC	MARV entry inh 2µM, Vaccinia mCherry inconclusive, LASV entry inh inconclusive, HCMV inh -80, FMDV inh 20µM
Cc1ccc(-n2nc3c(=O)n(C(C)C(=O)NCc4ccc(Cl)cc4)nc(C)c3c2C)cc1 (configuration not stated)	HCMV inh -67.9, FMDV inh inconclusive (no result: MARV entry inh, Vaccinia mCherry, VACV Venus inh, LASV entry inh)
OCC1(CCOc2ccccc2)CCN(Cc2cn[nH]c2-c2ccc(F)cc2)CC1	MARV entry inh 3.98µM, HCMV inh inconclusive
CCOC(=O)C1=C(N)Oc2cc(O)ccc2C1c1ccccc1 (configuration not stated)	FMDV inh inconclusive (no result: MARV entry inh, Vaccinia mCherry, VACV Venus inh, LASV entry inh)
Cc1ccc(-c2cc(-c3ccccc3)no2)c(O)c1	MARV entry inh inconclusive, LASV entry inh 5.01µM, FMDV inh inconclusive
CSc1nn(Cc2ccc(F)cc2)c(N)c1S(=O)(=O)c1ccc(Cl)cc1	LASV entry inh inconclusive, HCMV inh inconclusive (no result: MARV entry inh)
CC1=C(C(=O)Nc2ccccc2)C(c2ccncc2)n2nc(SCc3ccccc3Cl)nc2N1 (configuration not stated)	none
COc1cc(CC(=O)NC2CCCc3ccccc32)cc(OC)c1OC (configuration not stated)	MARV entry inh inconclusive
COc1ccc(OC)c(CNc2ccc([N+](=O)[O-])cc2C)c1	HCMV inh -91.3, FMDV inh inconclusive
N#Cc1nc(-c2cccc3ccccc23)oc1NCC1CCCO1 (configuration not stated)	HCMV inh -67
COc1ccc(N2CC(NC(=O)C(=O)c3c[nH]c4ccccc34)CC2=O)cc1 (configuration not stated)	none (no result: MARV entry inh)
Cc1ccc(N2C(=O)CC(Cc3ccc(Cl)cc3)C2=O)cc1 (configuration not stated)	none
Cc1ccccc1C(=O)N/N=C/c1ccc([N+](=O)[O-])s1	MARV entry inh 4.1µM, VACV Venus inh inconclusive, HCMV inh -96 (no result: FMDV inh)
O=S(=O)(NCc1ccccc1)NCc1ccccc1	MARV entry inh inconclusive, HCMV inh -68
CN1C(=O)C(=Cc2cn(CC(=O)N3CCCC3)c3ccccc23)C(=O)N(C)C1=O	none
O=C(N/N=C/c1ccc([N+](=O)[O-])o1)c1ccc2c(c1)OCO2	HCMV inh -96 (no result: MARV entry inh, Vaccinia mCherry, VACV Venus inh, LASV entry inh)
CCCN(CCC)CC(O)Cn1cc(/C=C/C(=O)c2ccc(C)cc2)c2ccccc21 (configuration not stated)	MARV entry inh inconclusive, Vaccinia mCherry inconclusive, VACV Venus inh inconclusive, LASV entry inh inconclusive, HCMV inh -106.9
Nc1nn(-c2ccccc2)c(N)c1N=Nc1cccc(F)c1	none (no result: MARV entry inh, Vaccinia mCherry, VACV Venus inh, LASV entry inh)
COc1ccc(N(C)S(=O)(=O)c2cccc(C(=O)N3CCN(Cc4ccc5c(c4)OCO5)CC3)c2)cc1	MARV entry inh inconclusive, LASV entry inh inconclusive, FMDV inh inconclusive
CC(C)(C)C(=O)Nc1cc2nn(-c3ccccc3)nc2cc1Cl	MARV entry inh 0.411µM, LASV entry inh 1.46µM, HCMV inh -87.8, FMDV inh 50.1µM
O=C(Cc1ccccc1)N1CCNCC1	none
Cc1ccc(C2=CC(c3ccccc3F)n3c(nc4ccccc43)N2)cc1C (configuration not stated)	none (no result: MARV entry inh)
O=C(NCC1CCCCC1)c1cc2ccccc2cc1O	MARV entry inh inconclusive, Vaccinia mCherry inconclusive, LASV entry inh inconclusive, HCMV inh -75.0
CC(NC(=O)Nc1ccc(Cl)c(Cl)c1)C(c1ccccc1)N1CCOCC1 (configuration not stated)	MARV entry inh inconclusive, LASV entry inh inconclusive, HCMV inh -95 (no result: Vaccinia mCherry, VACV Venus inh)
CCOc1ccc(OCC)c(S(=O)(=O)NCCOC23CC4CC(CC(C4)C2)C3)c1	MARV entry inh inconclusive, VACV Venus inh inconclusive, LASV entry inh inconclusive, HCMV inh -73.4
O=[N+]([O-])c1ccc(-c2csc(Nc3ccccc3)n2)cc1	none (no result: MARV entry inh, LASV entry inh, HCMV inh, FMDV inh)
CCc1ccc(NC(=O)C(=O)NCCc2sc(-c3ccc(OC)c(OC)c3)nc2C)cc1	none (no result: MARV entry inh)
Cc1nnsc1S(=O)c1ccc(Cl)cc1 (configuration not stated)	HCMV inh inconclusive (no result: MARV entry inh, Vaccinia mCherry, VACV Venus inh, LASV entry inh)
